The results in this text go back to paper PMC7862700, “An all-to-all approach to the identification of sequence-specific readers for epigenetic DNA modifications on cytosine”.

What all share (assay): DAPPL (digital affinity profiling via proximity ligation, sequencing); 10 mM Tris-HCl pH 7.5, 50 mM NaCl, 1 mM DTT, 4% glycerol, room temperature, 30 min; GST-TFs on glutathione beads, 16-mer random dsDNA library, 0.1% formaldehyde crosslink after washing; high values mean tight binding
Conditions in all cases: protein: recombinant; tags: N-terminal GST; dsDNA, one strand shown

In one experiment the target is T1, ERF (Homo sapiens, UniProt P50548 1-548).
T1 sequence: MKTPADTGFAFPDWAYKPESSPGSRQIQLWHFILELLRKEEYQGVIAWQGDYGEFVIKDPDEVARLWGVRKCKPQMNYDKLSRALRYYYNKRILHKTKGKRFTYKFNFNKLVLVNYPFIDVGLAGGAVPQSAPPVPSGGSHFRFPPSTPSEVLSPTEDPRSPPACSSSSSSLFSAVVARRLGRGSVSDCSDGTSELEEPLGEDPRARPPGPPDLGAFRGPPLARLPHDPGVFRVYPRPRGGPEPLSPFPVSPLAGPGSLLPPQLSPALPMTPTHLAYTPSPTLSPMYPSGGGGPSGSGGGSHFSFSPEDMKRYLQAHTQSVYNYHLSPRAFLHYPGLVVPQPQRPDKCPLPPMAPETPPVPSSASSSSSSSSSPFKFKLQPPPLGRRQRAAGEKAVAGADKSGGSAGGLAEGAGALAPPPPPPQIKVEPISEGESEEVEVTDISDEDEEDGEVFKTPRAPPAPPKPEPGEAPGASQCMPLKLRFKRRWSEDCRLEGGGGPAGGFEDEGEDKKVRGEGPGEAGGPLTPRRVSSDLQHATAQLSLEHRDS
The method, boiled down: (§1)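 A tag-only sample was pooled with DNA-barcoded human transcription factors that had been expressed in yeast as GST fusions and captured on glutathione beads. The pools were incubated for 30 min at room temperature with 200 nmole of a random double-stranded 16-mer DNA library in Tris/NaCl/DTT/glycerol buffer, then washed, crosslinked with 0.1% formaldehyde, proximity-ligated (BsaI/T4 ligase, 1 h, 37 °C), PCR-amplified and sequenced on an Illumina NextSeq500. Binding signal is each hexamer's read frequency for a factor divided by its frequency for the tag-only sample.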

The target in a further experiment is T2, ETV3L (Homo sapiens, UniProt Q6ZN32 1-361).
T2 sequence: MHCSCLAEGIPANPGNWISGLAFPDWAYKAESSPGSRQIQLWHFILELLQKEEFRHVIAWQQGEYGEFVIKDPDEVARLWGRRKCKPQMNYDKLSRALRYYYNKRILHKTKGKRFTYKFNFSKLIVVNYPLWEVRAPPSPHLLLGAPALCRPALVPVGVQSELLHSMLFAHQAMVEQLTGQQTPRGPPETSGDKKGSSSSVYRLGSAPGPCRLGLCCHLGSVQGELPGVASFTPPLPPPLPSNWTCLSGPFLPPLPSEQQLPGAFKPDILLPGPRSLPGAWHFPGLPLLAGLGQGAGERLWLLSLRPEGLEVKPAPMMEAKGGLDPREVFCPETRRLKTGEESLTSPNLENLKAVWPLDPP
The method, boiled down: as §1

In the next experiment the target is T3, ETS2 (Homo sapiens, UniProt P15036 1-469).
T3 sequence: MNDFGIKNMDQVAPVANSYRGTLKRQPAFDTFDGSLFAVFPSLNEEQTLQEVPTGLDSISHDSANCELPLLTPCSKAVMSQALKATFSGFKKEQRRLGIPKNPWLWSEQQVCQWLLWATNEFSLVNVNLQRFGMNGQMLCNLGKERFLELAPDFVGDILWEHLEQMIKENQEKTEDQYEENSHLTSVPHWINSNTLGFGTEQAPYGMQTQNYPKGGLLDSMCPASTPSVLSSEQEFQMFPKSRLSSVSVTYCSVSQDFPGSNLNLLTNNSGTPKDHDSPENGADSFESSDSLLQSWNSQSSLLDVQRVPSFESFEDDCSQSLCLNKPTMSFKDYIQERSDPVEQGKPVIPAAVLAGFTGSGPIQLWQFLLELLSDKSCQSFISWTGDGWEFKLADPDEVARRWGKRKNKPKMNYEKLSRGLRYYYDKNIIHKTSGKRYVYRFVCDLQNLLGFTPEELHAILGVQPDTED
The method, boiled down:
as §1

For a further experiment, the target named is T4, ETV7 (Homo sapiens, UniProt Q9Y603 1-341).
T4 sequence: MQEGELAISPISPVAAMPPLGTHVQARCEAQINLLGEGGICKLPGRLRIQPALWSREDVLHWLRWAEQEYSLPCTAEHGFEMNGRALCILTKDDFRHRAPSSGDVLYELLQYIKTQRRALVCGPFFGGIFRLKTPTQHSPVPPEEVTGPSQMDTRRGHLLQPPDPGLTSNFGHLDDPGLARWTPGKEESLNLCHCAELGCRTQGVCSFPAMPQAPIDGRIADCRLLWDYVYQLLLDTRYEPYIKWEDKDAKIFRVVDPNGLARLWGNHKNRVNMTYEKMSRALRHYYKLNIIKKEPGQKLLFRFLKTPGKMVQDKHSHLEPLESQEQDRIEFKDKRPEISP
The method, boiled down:
as §1

The target in another experiment is T5, ELF5 (Homo sapiens, UniProt Q9UKW6-2 1-255).
T5 sequence: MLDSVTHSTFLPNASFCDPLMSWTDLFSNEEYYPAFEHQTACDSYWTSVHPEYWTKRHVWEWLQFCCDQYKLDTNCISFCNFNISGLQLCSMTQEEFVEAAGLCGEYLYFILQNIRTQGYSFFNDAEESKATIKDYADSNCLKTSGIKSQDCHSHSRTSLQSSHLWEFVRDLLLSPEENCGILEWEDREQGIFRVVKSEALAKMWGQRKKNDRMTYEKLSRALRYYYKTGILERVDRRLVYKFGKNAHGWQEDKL
The procedure, abridged:
as §1

For a further experiment, the target named is T6, ETV3 (Homo sapiens, UniProt P41162-2 1-143).
T6 sequence: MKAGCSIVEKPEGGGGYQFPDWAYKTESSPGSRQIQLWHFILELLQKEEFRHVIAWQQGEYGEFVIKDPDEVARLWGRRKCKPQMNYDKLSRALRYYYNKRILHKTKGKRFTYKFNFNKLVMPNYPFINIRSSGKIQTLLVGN
The method, boiled down: as §1

For another experiment, the target named is ETV6 (Homo sapiens, UniProt P41212 1-452). The method, boiled down: as §1
For another experiment, the target named is T7, SPDEF (Homo sapiens, UniProt O95238 1-335).
T7 sequence: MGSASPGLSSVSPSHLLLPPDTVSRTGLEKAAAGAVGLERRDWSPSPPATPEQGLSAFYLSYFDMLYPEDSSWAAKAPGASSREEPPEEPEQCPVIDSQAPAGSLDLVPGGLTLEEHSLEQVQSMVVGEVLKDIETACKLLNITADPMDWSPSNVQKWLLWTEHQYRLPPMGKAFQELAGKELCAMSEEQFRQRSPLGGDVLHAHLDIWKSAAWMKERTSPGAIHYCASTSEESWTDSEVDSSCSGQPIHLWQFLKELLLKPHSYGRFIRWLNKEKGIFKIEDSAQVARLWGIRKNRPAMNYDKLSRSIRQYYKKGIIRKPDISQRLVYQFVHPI
The method, boiled down:
as §1

Sequence of ETV6 (P41212 whole entry): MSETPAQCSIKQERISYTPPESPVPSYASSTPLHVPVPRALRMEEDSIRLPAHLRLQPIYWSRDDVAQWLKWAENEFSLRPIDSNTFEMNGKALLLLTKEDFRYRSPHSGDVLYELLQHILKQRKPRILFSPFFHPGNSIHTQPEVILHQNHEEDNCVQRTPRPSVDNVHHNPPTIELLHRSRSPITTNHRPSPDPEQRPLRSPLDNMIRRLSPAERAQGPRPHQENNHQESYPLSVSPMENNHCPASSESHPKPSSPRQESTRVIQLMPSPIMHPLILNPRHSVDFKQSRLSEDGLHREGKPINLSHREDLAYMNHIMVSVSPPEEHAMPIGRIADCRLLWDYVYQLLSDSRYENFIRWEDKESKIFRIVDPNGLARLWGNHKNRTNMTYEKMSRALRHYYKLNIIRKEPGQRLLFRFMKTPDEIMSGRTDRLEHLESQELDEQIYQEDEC

In the case of AAGACT, the binding signal was 1.16 fold enrichment (6-mer frequency, TF over GST control) with ERF; 1.04 fold enrichment (6-mer frequency, TF over GST control) with ETV3L; 1.07 fold enrichment (6-mer frequency, TF over GST control) with ETS2; 1.08 fold enrichment (6-mer frequency, TF over GST control) with ETV7; 1.15 fold enrichment (6-mer frequency, TF over GST control) with ELF5; 1.12 fold enrichment (6-mer frequency, TF over GST control) with ETV3. Also, in the experiment with ETV6, the binding signal was 1.13 fold enrichment (6-mer frequency, TF over GST control).

On to ATCACA, for which the binding signal is 1.04 fold enrichment (6-mer frequency, TF over GST control) with ERF; 1.05 fold enrichment (6-mer frequency, TF over GST control) in the experiment with ETV3L; 1.09 fold enrichment (6-mer frequency, TF over GST control) in the experiment with ETS2; 1.05 fold enrichment (6-mer frequency, TF over GST control) in the experiment with SPDEF; 1.09 fold enrichment (6-mer frequency, TF over GST control) in the experiment with ETV3; 1.13 fold enrichment (6-mer frequency, TF over GST control) with ETV6.

GCGCCT: the binding signal with ERF is 1.05 fold enrichment (6-mer frequency, TF over GST control); with ETV3L, 1.07 fold enrichment (6-mer frequency, TF over GST control); with ETS2 it was 1.02 fold enrichment (6-mer frequency, TF over GST control); in the experiment with ETV7, 1.06 fold enrichment (6-mer frequency, TF over GST control); with ELF5, 1.04 fold enrichment (6-mer frequency, TF over GST control); with ETV3 it was 1.1 fold enrichment (6-mer frequency, TF over GST control). Moreover, the binding signal with ETV6 was 1.12 fold enrichment (6-mer frequency, TF over GST control).

With AAGCAA, the binding signal was 1.01 fold enrichment (6-mer frequency, TF over GST control) with ERF; 1.01 fold enrichment (6-mer frequency, TF over GST control) with ETV3L; 1.11 fold enrichment (6-mer frequency, TF over GST control) with ETS2; 1.05 fold enrichment (6-mer frequency, TF over GST control) with ETV7; 1.03 fold enrichment (6-mer frequency, TF over GST control) with ELF5; 1.12 fold enrichment (6-mer frequency, TF over GST control) with ETV3. In the experiment with ETV6, the binding signal is 1.02 fold enrichment (6-mer frequency, TF over GST control).

As for AACAGC, the binding signal in the experiment with ERF was 1.15 fold enrichment (6-mer frequency, TF over GST control); with ETV3L, 1.05 fold enrichment (6-mer frequency, TF over GST control); with ETS2 it was 1.08 fold enrichment (6-mer frequency, TF over GST control); with ETV7 it was 1.21 fold enrichment (6-mer frequency, TF over GST control); with ELF5, 1.09 fold enrichment (6-mer frequency, TF over GST control); with ETV3 it was 1.13 fold enrichment (6-mer frequency, TF over GST control). For the same sequence, the binding signal in the experiment with ETV6 was 1.1 fold enrichment (6-mer frequency, TF over GST control).

Consider GCTCGA, for which the binding signal was 1.24 fold enrichment (6-mer frequency, TF over GST control) with ERF; 1.26 fold enrichment (6-mer frequency, TF over GST control) with ETV3L; 1.19 fold enrichment (6-mer frequency, TF over GST control) with ETS2; 1.11 fold enrichment (6-mer frequency, TF over GST control) with ETV7; 1.1 fold enrichment (6-mer frequency, TF over GST control) with ELF5; 1.14 fold enrichment (6-mer frequency, TF over GST control) in the experiment with ETV3. Moreover, the binding signal with ETV6 is 1.25 fold enrichment (6-mer frequency, TF over GST control).

In the case of AGTTCT, the binding signal with ERF is 1.14 fold enrichment (6-mer frequency, TF over GST control); with ETV3L, 1.12 fold enrichment (6-mer frequency, TF over GST control); in the experiment with ETS2 it was 1.17 fold enrichment (6-mer frequency, TF over GST control); in the experiment with ETV7 it was 1.11 fold enrichment (6-mer frequency, TF over GST control); with ELF5, 1.15 fold enrichment (6-mer frequency, TF over GST control); with ETV3, 1.18 fold enrichment (6-mer frequency, TF over GST control). The binding signal in the experiment with ETV6 was 1.13 fold enrichment (6-mer frequency, TF over GST control).
